Measured values: PubChem BioAssay (NCI)
About 83,000 compounds went through this panel and 20% of them were active in at least one assay; those are over-represented in the sample as a whole.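 Single-concentration screen, 48 h exposure, 96-well plates. Endpoint: percent growth. Below 10 = active.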 Unmarked numbers belong to inactive results. Calls of active or inactive are those of the source.

Experiments:
Experiment in all cases: NCI-60 one-dose screen, 48 h (100 = growth as untreated, 0 = no growth, -100 = all killed)
Conditions in all cases: 10 µM unless noted
[1] = system: NCI-H23 lung
[2] = system: NCI-H226 lung
[3] = system: NCI-H322M lung
[4] = system: HOP-62 NSCLC
[5] = system: NCI-H460 lung
[6] = system: HOP-92 NSCLC
[7] = system: NCI-H522 lung
[8] = system: A549/ATCC NSCLC
[9] = system: 786-0 renal
[10] = system: COLO 205 colon
[11] = system: DU-145 prostate
[12] = system: K-562 leukemia
[13] = system: MALME-3M melanoma
[14] = system: MDA-MB-231 breast
[15] = system: RXF 393 renal
[16] = system: SF-268 CNS
[17] = system: SF-295 CNS
[18] = system: SF-539 CNS
[19] = system: UACC-257 melanoma
[20] = system: M14 melanoma

Row | SMILES | growth [1] | growth [2] | growth [3] | growth [4] | growth [5] | growth [6] | growth [7] | growth [8] | growth [9] | growth [10] | growth [11] | growth [12] | growth [13] | growth [14] | growth [15] | growth [16] | growth [17] | growth [18] | growth [19] | growth [20]
1 | C#COc1cccc(Nc2ncnc3ncc(NC(=O)CCl)cc23)c1 | 32.9% [6.25 µM] | 43.8% [6.25 µM] | 59.4% [6.25 µM] | -2.06% [6.25 µM] (active) | -5.59% [6.25 µM] (active) | 59.5% [6.25 µM] | -79.2% [6.25 µM] (active) | 23% [6.25 µM] | -69.6% [6.25 µM] (active) | -46.9% [6.25 µM] (active) | 8.37% [6.25 µM] (active) | 15.3% [6.25 µM] | 37.1% [6.25 µM] | -4.91% [6.25 µM] (active) | -12.9% [6.25 µM] (active) | -6.57% [6.25 µM] (active) | 33.5% [6.25 µM] | 0.882% [6.25 µM] (active) | 59.4% [6.25 µM] | 35.8% [6.25 µM]
2 | CN1CCN(c2ccc(C(=O)Nc3cccc(C#Cc4cccc5[nH]nc(N)c45)c3)cc2C(F)(F)F)CC1 | -51.9% (active) | 15.6% | -24.6% (active) | -63.7% (active) | -68.4% (active) | -11.8% (active) | -59.1% (active) | -67.2% (active) | -70.4% (active) | -72.9% (active) | -20.3% (active) | -36.9% (active) | -66.3% (active) | -72.2% (active) | -25.4% (active) | -1.07% (active) | -58.5% (active) | -82.7% (active) | -67.1% (active) | -69.5% (active)
3 | COc1ccc(-c2csc(NC(=O)CSc3nc(-c4ccccc4)cc(=O)[nH]3)n2)cc1 | 51% | 78.7% | 90.1% | 50.7% | 78.7% | 90.2% | 58% | 64.6% | 67.4% | 56.6% | 76.1% | 42.9% | 60.2% | 83.5% | 86.5% | 77.9% | 53.3% | 78.3% | 77.1% | 59.1%
4 | CCN(CC)CCSc1nc(-c2ccccc2)c(C#N)c(=O)[nH]1 | 68.9% | 116% | 122% | 55% | 118% | 120% | 104% | 113% | 97.7% | 94.9% | 112% | 129% | 140% | 116% | 118% | 102% | 105% | 100% | 111% | 111%
5 | Oc1ccc(CCn2c(O)c(/C=C3\CN=c4ccccc4=N3)sc2=S)cc1 | 59.1% | 88.7% | 78.7% | 65.8% | 83.3% | -14.4% (active) | 18.5% | 82.1% | 28.3% | 103% | 28% | 22.9% | 62.3% | 26% | 45.1% | 75% | 93.6% | 20.7% | 71.4% | 62.4%
6 | O=C1/C(=C/c2ccc(F)cc2)COc2ccc(O)c(O)c21 | 44.3% | 79.6% | 39.9% | 8.74% (active) | 48.6% | 6.21% (active) | -65.1% (active) | 47.4% | -47.6% (active) | 28% | 18.6% | 10.6% | -10.4% (active) | -12.1% (active) | -3.02% (active) | 13.1% | 75% | -62.1% (active) | 15.8% | 37.5%
7 | C=C1C(=O)O[C@H]2[C@H]1CC/C(COC(=O)NCc1cc[nH]c1)=C\CC[C@@]1(C)O[C@@H]21 | 85.8% | 68.5% | 89.5% | 87.3% | 68.5% | 37.2% | -8.14% (active) | 86.7% | 49.5% | 31.2% | 12.4% | 16.6% | 84.2% | 35.4% | 31.1% | 64.9% | 83.5% | 50.8% | 59.1% | 32.7%
8 | COc1ccc2nc3ccc(OC)cc3c(SCCCN)c2c1 | 74.5% | 97.8% | 114% | 79.8% | 110% | 43.6% | 57.7% | 79.6% | 49% | 48.9% | 19.8% | -33.6% (active) | 95% | 102% | 49.1% | 94.1% | 95.9% | 108% | 105% | 81%
9 | Cc1ccc(-c2nc3nc(-c4ccccc4)nc(N4CCNCC4)c3o2)cc1 | -73.7% (active) | -68.6% (active) | -95.9% (active) | -92.9% (active) | -72.4% (active) | -73.5% (active) | -79.2% (active) | -84.5% (active) | -84.5% (active) | -92.4% (active) | -86.8% (active) | -71% (active) | -80.4% (active) | -79.3% (active) | -81.2% (active) | -67.2% (active) | -83.2% (active) | -93.4% (active) | -89.2% (active) | -84.7% (active)
10 | COC(=O)c1cc(-c2ccc(S(C)(=O)=O)cc2)[nH]c1N/N=C/c1c(Cl)cccc1Cl | 29.6% | 47.5% | 15.4% | 3.22% (active) | 3.65% (active) | 18.9% | -15.1% (active) | 25.2% | 5.08% (active) | -19.3% (active) | 4.36% (active) | -1.67% (active) | 4.13% (active) | 50.9% | -2.32% (active) | 37.1% | -28.2% (active) | -19.8% (active) | 60.3% | -8.67% (active)
11 | CN(C)CCNC(=O)c1cccc(-c2cnc3ccc(-c4ccc5c(c4)OCO5)nn23)c1 | 69.2% | 75.3% | 58.6% | 88.4% | 4.35% (active) | 72.4% | 87.7% | 87% | 74.2% | 74.8% | 66.5% | 1.77% (active) | 88.7% | 77.9% | 42.3% | 76.7% | 106% | 66.9% | 108% | 67.7%
12 | C1=CN2CC(c3ccccc3)=NNC2c2ccccc21 (stereo not given) | 76.1% | 63.3% | 86.1% | 72.4% | 98% | 76.7% | 75.5% | 95.1% | 99.3% | 113% | 113% | 48.6% | 80.4% | 63.4% | 90% | 106% | 104% | 92.6% | 97.1% | 94.1%
13 | N#C/C(=C\c1ccc2ccccc2c1)c1cc2ccccc2[nH]1 | 48.8% | 67.9% | 63.3% | 40.4% | 13.3% | 41.5% | 1.83% (active) | 51.1% | 41.1% | 24.9% | 59.5% | 19.4% | 45% | 41.5% | 29.3% | 54.2% | 33% | 32.9% | 63.2% | 18%
14 | COc1ccc(-c2nc(/C=C3\SC(=NCc4ccccc4)NC3=O)c3ccccn23)cc1 | -73.4% (active) | 5.75% (active) | 20.4% | -50.7% (active) | -54.6% (active) | -38.2% (active) | -36% (active) | -27.3% (active) | -96.3% (active) | -69.1% (active) | -88.6% (active) | 18.4% | -33.1% (active) | -13.9% (active) | -86.7% (active) | -37.4% (active) | 17.5% | -43.4% (active) | -17% (active) | -95.7% (active)
15 | O=C(Nc1nn(-c2ccc(Cl)cc2Cl)nc1-c1ccccc1)c1ccccc1 | 97.2% | 98.6% | 99.2% | 77.3% | 107% | 86.9% | 87.2% | 94.7% | 94.3% | 99.3% | 131% | 91.9% | 80.2% | 98.3% | 111% | 107% | 56.9% | 121% | 106% | 87.1%
16 | COc1ccc2cc(-c3ccc(NC(C)=O)c(=O)o3)ccc2c1 | 94.4% | 94.4% | 92.2% | 94.3% | 100% | 97.8% | 78.8% | 87.5% | 98.8% | 115% | 103% | 81.4% | 101% | 110% | 98.3% | 95.5% | 100% | 96.7% | 89.3% | 94.3%
